Consider 39 compounds from PubChem BioAssay AID493170 (National Center for Advancing Translational Sciences (NCATS), 2011).

Results filed as inconclusive are left out. Where a call stands in place of a potency, no number is given. Activity calls are given as the source filed them. The call rests on the fitted dose curve; in most records, active means well fitted inhibition curve with a large enough effect; inconclusive means small, poorly fitted or top-dose-only effect, or effect the other way; inactive means flat fitted curve, though single readings scatter.
Potency means the concentration at half of the fitted maximal effect.

Ubiquitin carboxyl-terminal hydrolase 2 (Homo sapiens), sequence (O75604 whole entry, looked up): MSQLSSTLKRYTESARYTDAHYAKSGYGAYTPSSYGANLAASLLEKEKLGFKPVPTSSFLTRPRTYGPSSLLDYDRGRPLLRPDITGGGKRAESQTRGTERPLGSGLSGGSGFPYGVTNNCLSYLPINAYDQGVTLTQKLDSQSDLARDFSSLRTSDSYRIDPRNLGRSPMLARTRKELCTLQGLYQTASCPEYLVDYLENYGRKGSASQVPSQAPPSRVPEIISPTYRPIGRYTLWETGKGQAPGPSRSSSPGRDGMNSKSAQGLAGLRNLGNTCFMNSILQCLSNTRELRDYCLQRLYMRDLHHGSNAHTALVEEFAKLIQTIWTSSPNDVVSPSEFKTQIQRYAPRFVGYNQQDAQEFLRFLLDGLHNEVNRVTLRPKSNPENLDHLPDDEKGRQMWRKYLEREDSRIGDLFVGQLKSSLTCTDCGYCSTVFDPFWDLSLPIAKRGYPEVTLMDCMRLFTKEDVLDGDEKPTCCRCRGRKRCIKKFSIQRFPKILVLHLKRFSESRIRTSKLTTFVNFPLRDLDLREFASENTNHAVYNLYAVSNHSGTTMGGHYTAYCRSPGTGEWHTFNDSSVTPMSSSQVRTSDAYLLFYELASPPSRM

The assay addresses Ubiquitin carboxyl-terminal hydrolase 2 (Homo sapiens) (UniProt O75604). Kind of assay: Ub-rhodamine 110 based assay for inhibitors Ubiquitin-specific Protease USP2a. Further: nearly all actives have a fitted effect of over 50% in size. The following applies: USP2a Ub-rhodamine110 cleavage, fluorescence; series mostly up to 38.3 µM. In short, it runs like this:
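Kinetic fluorescence (485/531 nm) read each minute over 7 min after adding Ub-Rhod110 (150 nM final) to USP2a (5 nM final). The enzyme had 30 min RT exposure to compounds beforehand in Tris pH 8.0 buffer with CaCl2, CHAPS and beta-ME.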
In the case of `COc1ccc(N(C(=O)C(C)C)S(=O)(=O)c2ccc(Cl)cc2)cc1`, the Potency result is “inactive”.

In the case of `COc1ccc(C(=O)Nc2ccc(N3CCCC3)cc2)cc1OC`, the Potency entry is “inactive”.

With `O=C(Cc1cccs1)Nc1ccc(S(=O)(=O)N2CCCCC2)cc1`, the Potency was 7.94 µM (active).

For `C=CC[C@H](CC(=O)N[C@H](CO)Cc1ccccc1)C(=O)N[C@@H](COC(=O)[C@@H](CC=C)CC(=O)OC(C)(C)C)Cc1c[nH]c2ccccc12`, the Potency entry was “inactive”.

On to `CCC(C(=O)Nc1nnc(-c2ccco2)s1)c1ccccc1` (centres undefined), for which the Potency entry is “inactive”.

Regarding `CC(=O)Nc1ccc(NC(=O)C2CCCN(S(=O)(=O)c3ccc(Cl)cc3)C2)cc1` (centres undefined), the Potency entry was “inactive”.

Take `Cc1cccc(N2CCN(C(=O)CCc3nc4ccccc4[nH]3)CC2C)c1` (centres undefined): the Potency result was “inactive”.

In the case of `Cc1noc(NS(=O)(=O)c2ccc(N/C=C\C(=O)c3cccc4ccccc34)cc2)c1C`, the Potency was 10 µM (active).

Consider `COCc1c(C(=O)OCC(=O)c2c(N)n(CC(C)C)c(=O)n(C)c2=O)oc2ccccc12`, for which the Potency entry is “inactive”.

Regarding `Cc1nn(CC(=O)Nc2cccc(S(N)(=O)=O)c2)c(C)c1[N+](=O)[O-]`, the Potency entry was “inactive”.

As for `COc1ccc(CCNC(=O)Cc2cc(=O)[nH]c(=O)[nH]2)cc1OC`, the Potency result was “inactive”.

Regarding `CCOC(=O)c1sc(NC(=O)Nc2ccccc2)cc1C`, the Potency result was “inactive”.

On to `CCc1cc(C(=O)N=Nc2c(O)[nH]c3ccc([N+](=O)[O-])cc23)c2ccccc2n1`, for which the Potency is 11.2 µM (active).

As for `COc1ccc(-n2c(O)c(/C=N/n3cnnc3)c3ccccc3c2=O)cc1`, the Potency entry is “inactive”.

Take `O=C(CC(C(=O)O)C1CCCO1)NCCc1ccc2c(c1)OCO2` (centres undefined): the Potency entry was “inactive”.

For `O=C(Nc1cccc(-c2nn[nH]n2)c1)c1ccc(Br)s1`, the Potency entry was “inactive”.

Turning to `CNc1nc(OCCNC(=O)Nc2ccccc2)nc(N2CCOCC2)n1`, the Potency result is “inactive”.

Regarding `Cc1c(NC(=O)C2CCCN(S(=O)(=O)c3cnc[nH]3)C2)c(=O)n(-c2ccccc2)n1C` (centres undefined), the Potency entry was “inactive”.

Turning to `COc1ccc(-c2nc(Cn3c(SCc4ccc(F)cc4)nc4ccncc43)c(C)o2)cc1OC`, the Potency entry was “inactive”.

For the compound `Cc1csc(NC(=O)CCn2c(=O)sc3ccccc32)n1`, the Potency entry was “inactive”.

Consider `CCN(C[C@H]1N[C@@](CC)(C(=O)OC)[C@H]2C(=O)N(Cc3ccccc3)C(=O)[C@@H]12)C(=O)Nc1ccc(C)cc1`, for which the Potency result was “inactive”.

`OCCN(Cc1ccccc1)c1ncnc2sccc12`: the Potency result is “inactive”.

With `CC(C)CC(c1nnnn1CC1CCCO1)N1CCN(c2nc3ccccc3s2)CC1` (centres undefined), the Potency result is “inactive”.

In the case of `O=C(OCc1ccccc1)C1CCCN1C(=O)c1cccs1` (centres undefined), the Potency entry is “inactive”.

With `CCN(Cc1ccncc1)C(=O)c1cccs1`, the Potency entry is “inactive”.

For `O=C(Nc1ccncc1)c1ccc(S(=O)(=O)Nc2ccccc2)cc1`, the Potency entry was “inactive”.

As to `CCOC(=O)C1CCCN(C(=O)c2cc(-c3ccco3)nc3ccccc23)C1` (centres undefined), the Potency is 4.47 µM (active).

For `CCOC(=O)N1CCN(CC(=O)n2c(C)c(C)c3ccccc32)CC1`, the Potency entry is “inactive”.

In the case of `O=C(Nc1ccc(Oc2ccc(Cl)cc2)cc1)c1ncn[nH]1`, the Potency result is “inactive”.

As for `O=C(Nc1nnc(SCC(=O)N2CCCC2)s1)C1CC(=O)N(c2ccc(F)cc2)C1` (centres undefined), the Potency is 11.2 µM (active).

Take `O=c1oc2ccccc2n1Cn1c(=O)oc2ccccc21`: the Potency result was “inactive”.

Consider `O=C(Nc1ccccc1)Nc1snnc1C(=O)Nc1cccc(O)c1`, for which the Potency is 10 µM (active).

As to `COC(=O)c1c(NC(=O)c2cccnc2)sc(C)c1C`, the Potency entry is “inactive”.

On to `CC(C)CCn1c(CN2CCN(C(=O)c3ccco3)CC2)nc2c1c(=O)n(C)c(=O)n2C`, for which the Potency result is “inactive”.

In the case of `O=c1oc2c(CN3CCCCC3)c(O)ccc2c2c1CCCCC2`, the Potency result is “inactive”.

With `O=C(/C=C/c1ccc(Cl)c([N+](=O)[O-])c1)Nc1ccc(N2CCCC2)cc1`, the Potency was 12.6 µM (active).

As for `COc1ccc(Cc2nnc(NC(=O)Cc3cccs3)s2)cc1`, the Potency was 1.41 µM (active).

As for `CC(C)Cn1c(SCC(N)=O)nnc1-c1cccc(S(=O)(=O)N2CCOCC2)c1`, the Potency entry was “inactive”.

Consider `CCOC(=O)N1CCN(C(=O)c2cc3c(ccc4ccccc43)oc2=O)CC1`, for which the Potency entry was “inactive”.
